Measurements as given in the supplement of paper PMC10849652.
The full data set covers some 7,900 targets. This sample favours those with a hit. About 0.6% of all pairs of compound and target were hits.

Experiments:
Experiment in all cases: log2 fold change, soluble protein after heating vs DMSO (PISA); higher = thermal stabilisation; K562 cells, 10 uM, 30 min; active = over 0.2 and 3.5 SD of the protein, either way, in both replicates (recomputed)
[1] = compound: C1=CC=C(C=C1)[C@H](COC2=CC3=C(C=C2)NC(=O)N3)NC(=O)C4=CC=CN(C4=O)CC5=CC(=C(C=C5)F)F
Outline: (§1)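 K562 cells at 2×10^6 cells/mL were given 10 μM compound for 30 min. Aliquots then went through 3 min of heating across 48°C-58°C, were pooled, and were extracted in PBS with 0.5% NP-40 at 4°C, and the supernatant after 21,000xg for 90 min was quantified by TMTpro 16plex LC-MS/MS with channel sums equalised. Thermal stability relative to control samples, from duplicates, is given as log2 fold change.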

[2] = compound: CC1=C(SC2=C1C(=N[C@H](C3=NN=C(N32)C)CC(=O)N)C4=CC=C(C=C4)Cl)C
Outline: as §1

[3] = compound: CC1=C2C(=CC=C1)N=C(N(C2=O)C3=CC=CC=C3C)CN4C=NC5=C(N=CN=C54)N
Outline: as §1

[4] = compound: Cc1sc2c(c1C)C(c1ccc(Cl)cc1)=N[C@@H](CC(=O)OC(C)(C)C)c1nnc(C)n1-2
Outline: as §1

[5] = compound: c1ccc([C@@H]2C[C@H]2NC2CCNCC2)cc1
Outline: as §1

Measured: log2 fold change

RIC8A isoform 3 (UniProt Q9NPQ8)
Chain of UniProt Q9NPQ8 (Q9NPQ8 whole entry, looked up): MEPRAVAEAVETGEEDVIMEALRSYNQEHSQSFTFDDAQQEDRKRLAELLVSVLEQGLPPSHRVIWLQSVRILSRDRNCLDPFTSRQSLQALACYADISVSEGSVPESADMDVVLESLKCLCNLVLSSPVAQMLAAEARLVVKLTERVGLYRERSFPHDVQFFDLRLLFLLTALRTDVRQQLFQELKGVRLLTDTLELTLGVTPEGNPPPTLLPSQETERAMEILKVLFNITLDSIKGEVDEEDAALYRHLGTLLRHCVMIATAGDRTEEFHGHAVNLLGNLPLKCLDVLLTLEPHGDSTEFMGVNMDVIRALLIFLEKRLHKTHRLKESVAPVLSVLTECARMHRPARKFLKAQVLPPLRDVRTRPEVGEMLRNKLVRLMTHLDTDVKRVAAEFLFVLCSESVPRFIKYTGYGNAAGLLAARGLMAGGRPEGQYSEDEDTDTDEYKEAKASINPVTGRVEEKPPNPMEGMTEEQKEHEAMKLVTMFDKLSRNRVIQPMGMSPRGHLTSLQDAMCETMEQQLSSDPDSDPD
inactive: [1] -0.033 | [2] 0.02 | [3] 0.015 | [4] -0.041 | [5] -0.094

SAFB2 (UniProt K7EQU4)
inactive: [1] -0.338

RRAGC (UniProt Q9HB90)
Chain of UniProt Q9HB90 (Q9HB90 whole entry, looked up): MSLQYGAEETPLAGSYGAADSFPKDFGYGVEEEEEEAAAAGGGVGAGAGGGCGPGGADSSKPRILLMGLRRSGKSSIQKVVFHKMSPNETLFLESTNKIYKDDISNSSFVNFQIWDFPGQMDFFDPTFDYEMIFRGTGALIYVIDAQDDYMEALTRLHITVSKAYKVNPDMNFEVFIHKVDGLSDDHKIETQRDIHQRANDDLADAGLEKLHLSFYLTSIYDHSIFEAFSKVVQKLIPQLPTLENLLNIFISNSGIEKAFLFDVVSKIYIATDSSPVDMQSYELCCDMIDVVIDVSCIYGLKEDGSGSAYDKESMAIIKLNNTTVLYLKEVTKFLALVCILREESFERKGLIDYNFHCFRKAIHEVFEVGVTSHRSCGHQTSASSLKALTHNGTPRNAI
inactive: [1] 0.009 | [2] 0.104 | [3] 0.095 | [4] -0.041 | [5] 0.009

RNF2 (UniProt Q99496)
Chain of UniProt Q99496 (Q99496 whole entry, looked up): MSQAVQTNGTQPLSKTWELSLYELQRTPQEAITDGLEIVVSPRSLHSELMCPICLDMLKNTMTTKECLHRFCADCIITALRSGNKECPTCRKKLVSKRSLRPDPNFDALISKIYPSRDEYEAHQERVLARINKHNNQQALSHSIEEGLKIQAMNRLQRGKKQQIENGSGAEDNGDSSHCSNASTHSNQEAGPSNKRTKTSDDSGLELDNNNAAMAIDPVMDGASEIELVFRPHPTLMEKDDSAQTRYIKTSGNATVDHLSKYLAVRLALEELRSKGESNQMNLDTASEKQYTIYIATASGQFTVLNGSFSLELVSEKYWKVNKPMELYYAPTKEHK
inactive: [1] 0.067 | [2] 0.014 | [3] 0.153 | [4] 0.064 | [5] 0.085

RNF185 (UniProt Q96GF1)
Chain of UniProt Q96GF1 (Q96GF1 whole entry, looked up): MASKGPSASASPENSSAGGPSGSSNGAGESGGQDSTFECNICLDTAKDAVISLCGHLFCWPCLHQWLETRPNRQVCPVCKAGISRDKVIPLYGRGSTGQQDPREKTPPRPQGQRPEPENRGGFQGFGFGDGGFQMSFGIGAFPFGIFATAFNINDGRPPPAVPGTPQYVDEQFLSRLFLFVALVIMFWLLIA
inactive: [1] -0.157 | [2] 0 | [3] 0.006 | [4] 0.104 | [5] -0.168

RSRC1 (UniProt Q96IZ7)
Chain of UniProt Q96IZ7 (Q96IZ7 whole entry, looked up): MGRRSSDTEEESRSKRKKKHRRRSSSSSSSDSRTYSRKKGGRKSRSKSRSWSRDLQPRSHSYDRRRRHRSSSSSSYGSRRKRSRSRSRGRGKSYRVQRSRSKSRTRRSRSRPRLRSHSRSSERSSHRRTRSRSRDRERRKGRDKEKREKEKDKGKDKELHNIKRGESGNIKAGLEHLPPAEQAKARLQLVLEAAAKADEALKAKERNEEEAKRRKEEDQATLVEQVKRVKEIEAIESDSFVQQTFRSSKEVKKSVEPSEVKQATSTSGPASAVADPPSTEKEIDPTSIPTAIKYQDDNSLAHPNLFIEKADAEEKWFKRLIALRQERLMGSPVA
inactive: [1] -0.002 | [2] -0.019 | [3] 0.079 | [4] -0.019 | [5] -0.03

RAB5C isoform 2 (UniProt P51148)
Chain of UniProt P51148 (P51148 whole entry, looked up): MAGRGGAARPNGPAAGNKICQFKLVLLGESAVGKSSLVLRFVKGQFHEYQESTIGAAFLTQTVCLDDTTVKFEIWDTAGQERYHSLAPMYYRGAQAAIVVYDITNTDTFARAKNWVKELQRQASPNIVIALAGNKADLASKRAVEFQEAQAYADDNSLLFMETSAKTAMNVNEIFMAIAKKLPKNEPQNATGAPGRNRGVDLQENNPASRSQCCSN
inactive: [1] -0.007 | [2] -0.009 | [3] -0.022 | [4] 0.011 | [5] 0.018

RARS2 (UniProt Q5T160)
Chain of UniProt Q5T160 (Q5T160 whole entry, looked up): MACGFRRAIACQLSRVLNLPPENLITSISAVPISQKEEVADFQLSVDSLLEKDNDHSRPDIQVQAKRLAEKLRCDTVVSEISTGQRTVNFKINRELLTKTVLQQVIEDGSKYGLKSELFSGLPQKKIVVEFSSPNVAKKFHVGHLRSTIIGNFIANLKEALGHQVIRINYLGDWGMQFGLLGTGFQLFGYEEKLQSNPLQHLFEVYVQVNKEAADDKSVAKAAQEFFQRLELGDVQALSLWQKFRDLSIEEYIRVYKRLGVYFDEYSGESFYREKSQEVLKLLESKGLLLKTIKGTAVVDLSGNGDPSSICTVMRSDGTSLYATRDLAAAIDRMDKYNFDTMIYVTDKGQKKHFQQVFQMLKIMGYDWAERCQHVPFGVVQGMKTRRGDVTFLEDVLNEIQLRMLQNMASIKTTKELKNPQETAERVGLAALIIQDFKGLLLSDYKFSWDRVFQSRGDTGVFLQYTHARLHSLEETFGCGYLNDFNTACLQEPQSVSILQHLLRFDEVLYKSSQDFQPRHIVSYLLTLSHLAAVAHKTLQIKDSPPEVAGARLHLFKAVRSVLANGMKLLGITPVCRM
inactive: [1] 0.021 | [2] 0.046 | [3] 0.044 | [4] -0.026 | [5] -0.007

SEH1L isoform 1 (UniProt Q96EE3)
Chain of UniProt Q96EE3 (Q96EE3 whole entry, looked up): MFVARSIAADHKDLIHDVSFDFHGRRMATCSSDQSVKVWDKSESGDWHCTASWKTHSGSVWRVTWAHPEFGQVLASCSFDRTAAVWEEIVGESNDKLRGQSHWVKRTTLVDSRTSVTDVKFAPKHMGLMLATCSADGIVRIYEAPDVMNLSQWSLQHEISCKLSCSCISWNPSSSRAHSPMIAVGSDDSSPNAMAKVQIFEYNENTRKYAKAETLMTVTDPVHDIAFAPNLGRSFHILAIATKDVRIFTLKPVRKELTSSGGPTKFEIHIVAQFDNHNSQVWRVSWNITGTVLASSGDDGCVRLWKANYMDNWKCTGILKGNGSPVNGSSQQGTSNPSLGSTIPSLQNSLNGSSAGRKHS
inactive: [1] -0.003 | [2] 0.06 | [3] -0.003 | [4] -0.014 | [5] 0.017

RRAS2 isoform 4 (UniProt P62070)
Chain of UniProt P62070 (P62070 whole entry, looked up): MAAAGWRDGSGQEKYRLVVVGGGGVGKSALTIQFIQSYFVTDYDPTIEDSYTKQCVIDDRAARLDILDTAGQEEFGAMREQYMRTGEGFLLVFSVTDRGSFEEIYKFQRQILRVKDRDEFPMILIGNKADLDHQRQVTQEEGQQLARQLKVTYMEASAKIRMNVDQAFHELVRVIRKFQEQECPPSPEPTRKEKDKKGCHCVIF
inactive: [1] 0.045 | [2] -0.017 | [3] -0.062 | [4] -0.03 | [5] 0.011
